Read-out in assay [1]: Thyroid Hormone Responsive (THRSP), THRSP (gene 7069)
In words: LTEA_HepaRG_THRSP: Life Technologies and Expression Analysis (LTEA) Assay for Thyroid Hormone Responsive (THRSP) using HepaRG (AID 2283536; active means hit-call score of the fitted dose curve at least 0.9, where 1 is the maximum; inactive means score below 0.9). The note with it: mRNA level, 48 h; actives raise or lower the signal. The procedure, abridged:
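Differentiated HepaRG cells treated 48 h in serum-free induction medium with 8 half-log concentrations up to 100 uM (0.5% DMSO), duplicates. THRSP mRNA by TaqMan qRT-PCR normalised to ACTB, GAPDH, POLR2A; bidirectional fit versus DMSO.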

Read-out in assay [2]: Cellular tumor antigen p53 (Homo sapiens) (UniProt P04637)
In words: LTEA_HepaRG_TP53: Life Technologies and Expression Analysis (LTEA) Assay for Tumor Protein P53 (TP53) using HepaRG (AID 2283537; active means hit-call score of the fitted dose curve at least 0.9, where 1 is the maximum; inactive means score below 0.9). Particulars: mRNA level, 48 h; actives raise or lower the signal. In short, it runs like this: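 HepaRG, 48 h exposure, top 100 uM, half-log 8-point, 0.5% DMSO vehicle, duplicates. Read: TP53 mRNA by TaqMan qRT-PCR, normalised to ACTB/GAPDH/POLR2A; bidirectional fit vs DMSO.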

Read-out in assay [3]: UDP glucuronosyltransferase (UGT1A1), UGT1A1 (gene 54658)
Nature of the assay: LTEA_HepaRG_UGT1A1: Life Technologies and Expression Analysis (LTEA) Assay for UDP glucuronosyltransferase (UGT1A1) using HepaRG (AID 2283538; active means hit-call score of the fitted dose curve at least 0.9, where 1 is the maximum; inactive means score below 0.9). The note with it: mRNA level, 48 h; actives raise or lower the signal. In short, it runs like this: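 Human liver HepaRG cultures receive test chemical for 48 h, up to 100 uM in 0.5% DMSO, with phenobarbital induction controls. UGT1A1 mRNA is measured by qRT-PCR and normalized to ACTB, GAPDH and POLR2A.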

Read-out in assay [4]: UDP glucuronosyltransferase (UGT1A6), UGT1A6 (gene 54578)
Nature of the assay: LTEA_HepaRG_UGT1A6: Life Technologies and Expression Analysis (LTEA) Assay for UDP glucuronosyltransferase (UGT1A6) using HepaRG (AID 2283539; active means hit-call score of the fitted dose curve at least 0.9, where 1 is the maximum; inactive means score below 0.9). The note with it: mRNA level, 48 h; actives raise or lower the signal. The procedure, abridged:
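Expression was quantified by TaqMan qRT-PCR on Fluidigm arrays with ACTB/GAPDH/POLR2A normalization and bidirectional fitting against 0.5% DMSO. HepaRG cells (~100,000/well) were treated in duplicate for 48 h at eight half-log concentrations up to 100 uM in serum-free induction medium.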

Read-out in assay [5]: X-box binding protein 1 (XBP1), XBP1 (gene 7494)
Nature of the assay: LTEA_HepaRG_XBP1: Life Technologies and Expression Analysis (LTEA) Assay for X-box binding protein 1 (XBP1) using HepaRG (AID 2283540; active means hit-call score of the fitted dose curve at least 0.9, where 1 is the maximum; inactive means score below 0.9). The note with it: mRNA level, 48 h; actives raise or lower the signal. The procedure, abridged:
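XBP1 transcript by qRT-PCR (housekeeping-normalized: ACTB, GAPDH, POLR2A) after 48 h chemical treatment of HepaRG cells, 8-point half-log series topping at 100 uM, vehicle 0.5% DMSO. Gain and loss of signal fitted relative to DMSO.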

Assay [6] in a line: LTEA_HepaRG_LDH_cytotoxicity: Cytotoxicity Assessment in the Life Technologies and Expression Analysis (LTEA) Assay (AID 2283563). The procedure, abridged:
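LDH release into culture medium read after 48 h chemical treatment of HepaRG cells. Duplicate wells, eight-point half-log series topping at 100 uM, 0.5% DMSO vehicle and baseline.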

A short description of assay [7]: TOX21_p53_BLA_p2_viability: Viability Assessment in the Tox21 HCT-116 p53 Agonism Beta-lactamase Assay, Phase 2 (AID 2283591).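 Further: compound exposure lasted 16 h at 37 °C; actives lower the ATP signal meaning cytotoxicity.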 In short, it runs like this: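 HCT116 p53-bla cells, 4000/well, dosed after 5 h plating (217-fold dilution of DMSO stocks) and incubated 16 h at 37C. Viability taken as cellular ATP by CellTiter-Glo luminescence after 30 min RT; signal loss marks cytotoxicity.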

Assay [8] has as its target Cellular tumor antigen p53 (Homo sapiens) (UniProt P04637). Nature of the assay: TOX21_p53_BLA_p2_ratio: Tox21 HCT-116 p53 Agonism Beta-lactamase Assay, Ratio, Phase 2 (AID 2283592). In short, it runs like this:
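Gain-of-signal p53 agonism was scored from the beta-lactamase FRET ratio (460/530 nm, 405 nm excitation) in HCT116 cells treated 16 h at 37C, 5% CO2, with DMSO serving as negative control and baseline.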

Assay [9] in a line: TOX21_p53_BLA_p3_viability: Viability Assessment in the Tox21 HCT-116 p53 Agonism Beta-lactamase Assay, Phase 3 (AID 2283593).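 Further: cells exposed to compound for 16 h before reading.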 The procedure, abridged: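 HCT116 cells, 4000/well, dosed 5 h after plating by pin transfer (217-fold dilution from DMSO stock) and incubated 16 h at 37C, 5% CO2. Viability read as ATP luminescence with CellTiter-Glo after 30 min at room temperature.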

Assay [10] concerns the target Cellular tumor antigen p53 (Homo sapiens) (UniProt P04637). Nature of the assay: TOX21_p53_BLA_p3_ratio: Tox21 HCT-116 p53 Agonism Beta-lactamase Assay, Ratio, Phase 3 (AID 2283596). The procedure, abridged:
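HCT116 p53-bla cells (4000/well) given compound in DMSO (217-fold dilution) after 5 h, incubated 16 h at 37C. CCF4-AM substrate 2 h at room temperature; 460/530 nm emission ratio, gain fitted against DMSO.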

Assay [11] is described as follows: TOX21_p53_BLA_p4_viability: Viability Assessment in the Tox21 HCT-116 p53 Agonism Beta-lactamase Assay, Phase 4 (AID 2283597).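 Further: hits lower the luminescence signal meaning cytotoxicity.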 The procedure, abridged: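 Following a 16 h exposure at 37C, the treated HCT116 wells were first read for the FRET ratio. They were then lysed with CellTiter-Glo, and ATP luminescence was recorded after 30 min at room temperature.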
Assay [12] concerns the target Cellular tumor antigen p53 (Homo sapiens) (UniProt P04637). Nature of the assay: TOX21_p53_BLA_p5_ratio: Tox21 HCT-116 p53 Agonism Beta-lactamase Assay, Ratio, Phase 5 (AID 2283599). In short, it runs like this:
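HCT-116 p53-bla cells (4000/well) plated 5 h, dosed with compound (217-fold DMSO dilution) for 16 h at 37 C; CCF4-AM substrate 2 h at room temperature. Activity is the 460/530 nm emission ratio (405 nm excitation), fitted in gain-of-signal direction versus DMSO.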

The nature of assay [13]: TOX21_p53_BLA_p5_viability: Viability Assessment in the Tox21 HCT-116 p53 Agonism Beta-lactamase Assay, Phase 5 (AID 2283600). In short, it runs like this:
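After the 460/530 nm beta-lactamase measurement, the wells received an ATP-detection luciferase reagent; signal was read 30 min later at RT. Compound treatment lasted 16 h on cells pre-incubated 5 h post-seeding.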

Assay [14] has as its target Cellular tumor antigen p53 (Homo sapiens) (UniProt P04637). In words: TOX21_p53_BLA_p4_ratio: Tox21 HCT-116 p53 Agonism Beta-lactamase Assay, Ratio, Phase 4 (AID 2283601). In short, it runs like this: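 HCT-116 p53 beta-lactamase reporter cells (4000/well) preincubated 5 h, then compound (217-fold dilution of DMSO stock) for 16 h at 37C. CCF4-AM substrate added 2 h at room temperature; 460/530 nm emission ratio fitted upward versus DMSO.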

A short description of assay [15]: Tanguay_ZF_120hpf_MORT_legacy: (Legacy) Oregon State University Tanguay Lab 120 Hour Post-fertilization zebrafish Assay for Mortality (AID 2283633).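 On AC50: fitted as increase in binary mortality versus DMSO negative control.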 In short, it runs like this: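 Static waterborne exposure from 6 to 120 hpf at 28C of single dechorionated wild-type (5D) embryos per well, 0.64% DMSO final. Death recorded present/absent by brightfield at 24 and 120 hpf.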

Assay [16] in a line: Tanguay_ZF_120hpf_YSE_legacy: (Legacy) Oregon State University Tanguay Lab 120 Hour Post-fertilization zebrafish Assay for Yolk Sac Edema (AID 2283634). In short, it runs like this: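 Presence or absence of yolk sac edema was recorded at 120 hpf in surviving larvae. These were wild-type Tropical 5D embryos, chorion removed at 4 hpf, held in static exposure at 28C from 6 hpf with 0.64% DMSO vehicle.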

Assay [17] can be described thus: Tanguay_ZF_120hpf_AXIS_legacy: (Legacy) Oregon State University Tanguay Lab 120 Hour Post-fertilization zebrafish Assay for Body Axis Malformation (AID 2283635). The procedure, abridged:
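Binary scoring of axis defects at 120 hpf under brightfield, fitted positive versus DMSO. Tropical 5D embryos, chorion removed by pronase at 4 hpf, were singly exposed in sealed, dark plates at 28C from 6 hpf; DMSO 0.64% final.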

Assay [18] is described as follows: Tanguay_ZF_120hpf_EYE_legacy: (Legacy) Oregon State University Tanguay Lab 120 Hour Post-fertilization zebrafish Assay for Eye Malformation (AID 2283636).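 Further: binary presence or absence of eye malformation scored by brightfield in 120 hpf larvae.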 The procedure, abridged:
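Dechorionated Tropical 5D zebrafish embryos, one per well from 6 hpf, static exposure to 120 hpf at 28C, 0.64% DMSO. Eye malformation scored present/absent by brightfield; dead embryos not scored.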

Assay [19] in a line: Tanguay_ZF_120hpf_SNOU_legacy: (Legacy) Oregon State University Tanguay Lab 120 Hour Post-fertilization zebrafish Assay for Snout Malformation (AID 2283637). The procedure, abridged:
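Dechorionated tropical 5D wild-type zebrafish embryos exposed statically from 6 to 120 hpf at 28C, one per well, in 0.64% DMSO. Snout malformation scored as present/absent by brightfield at 120 hpf; dead embryos not scored.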

A short description of assay [20]: ATG_XTT_Cytotoxicity: Cytotoxicity Assessment in the Attagene TRANS-FACTORIAL HepG2 Assay (AID 2283584). The procedure, abridged: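 Viability endpoint from XTT after 24 h chemical exposure of reporter-transfected human HepG2 liver cells; signal loss fitted relative to DMSO negative control.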

Inconclusive results are not listed. Some compounds were tested as several samples or in several runs, with calls that do not always agree. Active and inactive are the calls of the source. How the source made its calls, unless noted: active means hit-call score of the fitted dose curve at least 0.9, where 1 is the maximum; inconclusive means response in the unintended direction; inactive means score below 0.9.

Chain of Cellular tumor antigen p53 (Homo sapiens) (P04637 whole entry, looked up): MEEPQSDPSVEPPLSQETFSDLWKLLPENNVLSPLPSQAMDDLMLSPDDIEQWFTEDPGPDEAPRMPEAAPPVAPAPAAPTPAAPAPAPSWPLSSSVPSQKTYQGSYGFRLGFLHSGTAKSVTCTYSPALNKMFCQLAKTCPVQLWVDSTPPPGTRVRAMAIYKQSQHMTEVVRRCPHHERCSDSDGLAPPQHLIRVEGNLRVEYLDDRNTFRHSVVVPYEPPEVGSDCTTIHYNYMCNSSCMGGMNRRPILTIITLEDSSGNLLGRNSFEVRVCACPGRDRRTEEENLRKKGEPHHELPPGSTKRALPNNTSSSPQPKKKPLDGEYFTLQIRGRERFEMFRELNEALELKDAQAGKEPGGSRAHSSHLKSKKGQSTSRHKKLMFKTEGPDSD

Turning to `NS(=O)(=O)c1cc2c(cc1Cl)NCNS2(=O)=O`, the molecule was classed as inactive in assay [1], in assay [2], in [3], in [4], in assay [5] and in assay [6]. Further, the call in assay [7], in assay [8], in assay [9], in assay [10], in assay [11] and in [12] was inactive. Also, the call in [13], in [14], in assay [15], in assay [16], in assay [17] and in assay [18] was inactive. The outcome in [19] was inactive.
The term AC50 denotes the concentration at which the activity in the assay is half-maximal. `COCCOCCOC`: the outcome in [1], in assay [4], in assay [6], in [20], in assay [7] and in assay [8] was inactive. In addition, the result in assay [10], in [12], in assay [13], in assay [14], in [15] and in [16] was inactive. Moreover, the outcome in assay [17], in [18] and in [19] was inactive. Also, the AC50 in assay [2] is 0.59 µM (active); in assay [3], 3.2 µM (active); in assay [5], 1.16 µM (active).
Consider `CCCCCCCCCCCCCCCCCC(=O)O`, for which the outcome in [1], in [2], in assay [3], in assay [4], in assay [5] and in assay [6] was inactive. Besides, the molecule was called inactive in [20], in assay [15], in [16], in assay [17], in assay [18] and in assay [19].
`O=C(O)Cc1ccccc1Nc1c(Cl)cccc1Cl`: the outcome in assay [1], in assay [2], in assay [4], in assay [5], in assay [6] and in assay [20] was inactive. The outcome in assay [7], in assay [8], in assay [9], in assay [10], in [12] and in [14] was inactive. Further, the molecule was called inactive in [16], in assay [17], in [18] and in [19]. Further, the AC50 in assay [3] was 6.2 µM (active); in [8], 68.9 µM (active); in [10], 86 µM (active); in [11] it was 46.1 µM (active); in assay [12] it was 86.4 µM (active); in assay [14], 71.7 µM (active). Besides, the AC50 in [15] is 30.6 µM (active).
With `O=C(N[C@@H](Cc1ccccc1)[C@@H](O)C(=O)N1C[C@@H](O)[C@@H](O)C1)c1cc2cc(Cl)ccc2[nH]1`, the AC50 was 88.6 µM (active) in assay [1], 50 µM (active) in assay [2], 50 µM (active) in [5] and 71 µM (active) in [11]. Also, the call in assay [3], in assay [4], in [6], in assay [7], in assay [8] and in assay [9] was inactive. Also, the result in assay [10], in assay [12], in [13], in [14], in assay [15] and in assay [16] was inactive. In addition, the outcome in assay [17], in [18] and in assay [19] was inactive.
In the case of `Clc1cc(Cl)c(Cl)cc1Cl`, the call in assay [1], in assay [2], in assay [3], in assay [4], in assay [5] and in assay [6] was inactive. Moreover, the molecule was classed as inactive in [20], in assay [7], in [9], in assay [10], in [11] and in [12]. For the same molecule, the molecule was called inactive in assay [13], in assay [14], in assay [15] and in [18].
Take `O=C(O)CCCCC(=O)O`: the call in assay [1], in assay [2], in assay [3], in [4], in assay [5] and in assay [6] was inactive. Besides, the result in [20], in assay [7], in assay [8], in assay [9], in assay [10] and in assay [11] was inactive. Also, the outcome in [12], in assay [13], in [14], in [15], in [16] and in assay [18] was inactive. Further, in [19], the outcome was inactive.

The record behind these values is PubChem BioAssay (EPA / NIEHS).
